Records with an inconclusive call do not appear. Where a call stands in place of a potency, no number is given. Activity calls are given as the source filed them. Calls follow the shape of the dose curve; as a rule, active = well fitted inhibition curve with a large enough effect; inconclusive = small, poorly fitted or top-dose-only effect; inactive = flat fitted curve, though single readings scatter.
Biological target: Dual specificity protein kinase CLK4 (Homo sapiens) (UniProt Q9HAZ1)
Test: qHTS Assay for Inhibitors of CDC-like Kinase 4 (ADP-Glo Assay) (AID 1771); also: nearly all actives have a fitted effect of over 70% in size
Details: recombinant CLK4, ADP-Glo luminescence; series mostly up to 80 µM
Protocol: NIH Molecular Libraries Probe Production Centers Network [MLPCN] NIH Chemical Genomics Center [NCGC] MLPCN Grant: 1R03MH084827-01 Assay Submitter (PI): Tom Misteli NCGC Assay Overview: Clk4 (Invitrogen, cat# PV3839) was assayed using ATP and the RS repeat peptide (AnaSpec cat # 61722) as substrates. In the assay, the ADP levels were detected using Promega ADP-Glo technology wherein the remaining ATP from the kinase reaction is first depleted with an ATPase reagent followed by a reagent that contains and enzyme which converts the ADP produced to ATP as well as Ultra-Glo luciferase and D-luciferin which generates a bioluminescence signal from the ATP. The positive control for the assay was TG003 (Sigma-Aldrich, cat# 300801-52-9) which has been described as an inhibitor of Clk 4[1].
NCGC Assay Protocol Summary: Two uL/well of substrate-buffer solution (100 uM RS peptide, 1 uM ATP, 1x ADP-Glo Buffer A, 2 mM MgCl2, 0.5 mM EGTA, 2.5 mM DTT, 0.01% Triton X-100, final concentrations) was dispensed into 1536-well plates (Greiner, solid white, medium binding assay plates) with the Aurora Discovery BioRAPTR Flying Reagent Dispenser (FRD; Beckton-Dickenson). Twenty-three nanoliter of compound and control solutions were transferred to the assay plate using a Kalypsys pin-tool followed by 0.5 uL/well Clk4-buffer solution (25 nM Clk4, 1x ADP-Glo Buffer A, 2 mM MgCl2, 0.5 mM EGTA, 2.5 mM DTT, 0.01% Triton X-100 final concentration) dispensing for a total kinase reaction volume of 2.5 uL/ well. After 1 hr of room-temperature incubation, 2.5 uL ADP-Glo reagent was added and incubated at room temperature for 45 min to stop the kinetic reaction and degrade residual ATP. The ADP product was then converted to ATP by adding 5 uL per well of ADP-Glo Reagent II to yield a total assay volume of 10 uL/ well. Luminescence was detected after 30 min room temperature incubation with the Perkin Elmer Viewlux.
Potency is read from the fitted curve at half-maximal effect.

Chain of Dual specificity protein kinase CLK4 (Homo sapiens) (Q9HAZ1 whole entry, looked up): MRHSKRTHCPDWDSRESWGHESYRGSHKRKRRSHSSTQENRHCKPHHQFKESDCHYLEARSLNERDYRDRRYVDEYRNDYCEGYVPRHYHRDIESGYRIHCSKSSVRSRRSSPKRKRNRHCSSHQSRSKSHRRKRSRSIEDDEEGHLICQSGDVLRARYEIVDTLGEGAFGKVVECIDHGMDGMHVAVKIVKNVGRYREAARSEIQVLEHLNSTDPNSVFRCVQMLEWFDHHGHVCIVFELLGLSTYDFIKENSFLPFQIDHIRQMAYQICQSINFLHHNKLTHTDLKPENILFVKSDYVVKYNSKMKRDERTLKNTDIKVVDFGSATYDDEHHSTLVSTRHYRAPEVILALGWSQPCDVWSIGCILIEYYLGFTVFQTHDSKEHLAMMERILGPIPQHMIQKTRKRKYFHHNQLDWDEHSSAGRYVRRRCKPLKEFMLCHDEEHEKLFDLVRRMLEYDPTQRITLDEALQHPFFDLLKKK

SMILES | Potency
COc1cccc(-c2ccc3ncnc(N(C)Cc4ccco4)c3c2)c1 | 1.78 µM (active)
COc1ccc(Oc2ncc3nc(CCc4ccccc4)c(=O)n(C[C@H]4CCCO4)c3n2)cc1 | inactive
COc1cccc(Nc2ncc3nc(CCc4ccccc4)c(=O)n(C)c3n2)c1 | inactive
Cc1noc(C)c1-c1cncnc1NCc1ccccc1 | inactive
CNc1ncnc2ccc(-c3ccccc3CN(C)C)cc12 | 12.6 µM (active)
Cc1cnc(CNc2ccnc(-c3ccccc3C(F)(F)F)n2)cn1 | inactive
CN(C)c1ncnc2ccc(-c3cccnc3)cc12 | 7.08 µM (active)
Cc1noc(C)c1-c1cc(NCc2cccnc2)ncn1 | 22.4 µM (active)
COCCn1c(=O)c(-c2ccc(Cl)cc2)nc2cnc(Oc3cccc(Cl)c3)nc21 | inactive
Cc1nc2cnc(N3CCOCC3)nc2n(C[C@H]2CCCO2)c1=O | inactive
CN(C)c1ccc(-c2ccc3ncnc(-n4ccnc4)c3c2)cc1 | 4.47 µM (active)
CN(C)c1ncnc2ccc(-c3ccoc3)cc12 | 0.562 µM (active)
COc1ccc(-n2c(=O)c(-c3cccs3)nc3cnc(N(C)C)nc32)cc1 | inactive
Cc1cnc(CNc2cc(-c3cccc(NS(C)(=O)=O)c3)ncn2)cn1 | 15.8 µM (active)
COc1cccc(Nc2ncc3nc(C)c(=O)n(C4CC4)c3n2)c1 | 11.2 µM (active)
COCCn1c(=O)cnc2cnc(N3CCN(C)CC3)nc21 | inactive
Cc1nc2cnc(N3CCNCC3)nc2n(CCc2ccccc2)c1=O | inactive
COc1cccc(Cn2c(=O)c(-c3cc(F)cc(F)c3)nc3cnc(N4CCN(C)CC4)nc32)c1 | inactive
COCCn1c(=O)c(C)nc2cnc(Oc3ccccc3)nc21 | inactive
O=c1cnc2cncnc2n1Cc1ccc(F)cc1 | inactive

SMILES | Potency
Cc1noc(C)c1-c1ccc2ncnc(Nc3ccc(F)cc3)c2c1 | 6.31 µM (active)
COc1ccc(-n2c(=O)cnc3cnc(N(C)C)nc32)cc1 | 12.6 µM (active)
CCNc1ncc2nc(-c3ccccc3)c(=O)n(C[C@H]3CCCO3)c2n1 | inactive
FC(F)(F)c1ccccc1-c1nc(NCCN2CCOCC2)c2ccccc2n1 | inactive
COc1ccc(-n2c(=O)c(-c3cccs3)nc3cnc(N4CCOCC4)nc32)cc1 | inactive
COc1ccc(CNc2ncnc3ccc(-c4cccc(NS(C)(=O)=O)c4)cc23)c(OC)c1 | 25.1 µM (active)
COc1ncc2nc(-c3ccccc3)c(=O)n(-c3ccccc3)c2n1 | inactive
CN(C)c1ncc2ncc(=O)n(CCc3ccccc3)c2n1 | 6.31 µM (active)
COc1ccc(Oc2ncc3nc(-c4ccc(OC)cc4)c(=O)n(C)c3n2)cc1 | inactive
CS(=O)(=O)Nc1cccc(-c2ccc3ncnc(NC4CCNCC4)c3c2)c1 | 7.08 µM (active)
COc1ccc(-c2nc3cnc(Oc4ccccc4)nc3n(CCC#N)c2=O)cc1 | inactive
CCNc1ncc2nc(C)c(=O)n(Cc3ccc(F)cc3)c2n1 | 15.8 µM (active)
COc1cccc(Nc2ncc3nc(-c4ccccc4)c(=O)n(Cc4cccs4)c3n2)c1 | inactive
Cc1nc2cnc(N3CCN(C)CC3)nc2n(Cc2ccc(F)cc2)c1=O | inactive
O=c1cnc2cnc(Nc3ccccc3)nc2n1Cc1cccs1 | 2 µM (active)
Cn1c(=O)c(-c2cccs2)nc2cnc(OCc3ccccc3)nc21 | inactive
FC(F)(F)c1ccccc1-c1nccc(NCc2cccs2)n1 | inactive
CN(C)Cc1ccccc1-c1nc(N(C)C)c2ccccc2n1 | inactive
Fc1ccc(Nc2ncncc2-c2ccoc2)cc1 | 10 µM (active)
COc1ccc(-c2nc3cnc(Oc4cccc(Cl)c4)nc3n(C3CC3)c2=O)cc1 | inactive
